Among the data in PubChem BioAssay (NCI) are growth values, retold here.

Each structure is given as a SMILES string. This is part of a sample that, as a whole, favours compounds with a hit. Of some 83,000 tested, about 20% had one in any assay.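 For each line, cells grew in 96-well plates with the test compound present at a single concentration for 48 hours.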 A number with no mark means an inactive call. Active and inactive are the calls of the source. Rule for the calls: active = growth percent below 10; inactive = the rest.

Some test systems named below: T-47D breast; MDA-MB-435 melanoma; SW-620 colon; MCF7 breast; HCT-116 colon; HCC-2998 colon; KM12 colon.
Holding throughout (test): NCI-60 one-dose screen, 48 h (100 = growth as untreated, 0 = no growth, -100 = all killed)
Common to all, as to conditions: 10 µM unless noted

On to `CCN(CC)CCCCCCCNc1c2ccc(Cl)cc2nc2ccc(OC)cc12`, for which the growth in the assay on T-47D breast was -42.3% (active); with MDA-MB-435 melanoma it was -78.9% (active); in the assay on SW-620 colon, -52.9% (active); in the assay on MCF7 breast, -32.4% (active); in the assay with HCT-116 colon, -49.6% (active); with HCC-2998 colon, -78.9% (active). Besides, the growth in the assay on KM12 colon was -37.2% (active).

Turning to `CCSc1ncc(Br)c(Sc2nc(N)nc3nc[nH]c23)n1`, the growth in the assay on T-47D breast is 29.9%; with MDA-MB-435 melanoma it was 37.7%; with SW-620 colon, 91.4%; with MCF7 breast it was 47%; in the assay on HCT-116 colon it was 36.8%; in the assay with HCC-2998 colon, 41.4%. Besides, in the assay on KM12 colon, the growth is 79%.

For the compound `COc1ccc2c(c1)[n+](=O)c(C(=O)/C=C/c1cc(OC)c(OC)c(OC)c1)c(C)n2[O-]`, the growth was 60.1% with T-47D breast; 69.5% with MDA-MB-435 melanoma; 45.6% with MCF7 breast; 50.3% in the assay on HCT-116 colon; 98.1% with HCC-2998 colon; 88.6% in the assay with KM12 colon.

Take `COc1ccccc1-n1c(-c2ccc(O)cc2C)cn2c3c(=O)[nH]c(=O)n(C)c3nc12`: the growth was 77.3% with T-47D breast; 101% in the assay with MDA-MB-435 melanoma; 94.7% in the assay with SW-620 colon; 91.7% with MCF7 breast; 97% in the assay with HCT-116 colon; 104% in the assay on HCC-2998 colon. For the same compound, the growth in the assay on KM12 colon was 103%.

In the case of `O=Nc1c2cccnc2n2nnc3ccc(Cl)cc3c12`, the growth was 12.1% in the assay with T-47D breast; 70.4% with MDA-MB-435 melanoma; -67.3% (active) with SW-620 colon; -10.6% (active) in the assay with MCF7 breast; 0.54% (active) in the assay on HCT-116 colon; 93.1% in the assay with HCC-2998 colon. Besides, in the assay on KM12 colon, the growth is 25.2%.

With `COc1ccc2c(=O)c(OC)c(-c3cc(OC)c(OC)c(OC)c3)oc2c1`, the growth in the assay on T-47D breast is 76.1%; in the assay on MDA-MB-435 melanoma, 105%; in the assay with SW-620 colon it was 92.2%; in the assay on MCF7 breast, 88%; with HCT-116 colon, 87.2%; in the assay on HCC-2998 colon, 82.5%. Besides, the growth in the assay on KM12 colon was 97.8%.

With `CCSCC1CC(O)(c2ccccc2)C(c2ccccc2)C(c2ccc(Cl)cc2)O1` (stereo not given), the growth in the assay on T-47D breast was -7.67% (active); with MDA-MB-435 melanoma it was -17.3% (active); with SW-620 colon, 1.98% (active); with MCF7 breast, 0.0329% (active); in the assay on HCT-116 colon it was 1.69% (active); in the assay with HCC-2998 colon it was 17.9%. Also, in the assay with KM12 colon, the growth was -31.2% (active).

With `FC(F)(F)c1cc(-c2nnc3n2N=C(N2CCCC2)CS3)cc(C(F)(F)F)c1`, the growth in the assay on T-47D breast is 64%; with MDA-MB-435 melanoma, 96.8%; in the assay on SW-620 colon it was 95.9%; in the assay with MCF7 breast, 95.3%; in the assay on HCT-116 colon it was 42.5%; in the assay on KM12 colon it was 89.2%.

Turning to `COc1ccc(-c2cc(-c3cccnc3)nc(S(=O)(=O)CC(=O)Nc3ccc(C)cc3)c2C#N)cc1OC`, the growth in the assay on T-47D breast was 64%; with MDA-MB-435 melanoma it was 98.6%; in the assay with SW-620 colon, 98.3%; with MCF7 breast, 88.4%; in the assay on HCT-116 colon, 85.8%; in the assay with KM12 colon, 95.9%.

Take `COc1cccc(/C=N/Nc2nc3ccccc3s2)c1OC`: the growth is 67.5% in the assay with T-47D breast; 91.5% with MDA-MB-435 melanoma; 96.7% with SW-620 colon; 63.2% with MCF7 breast; 42.5% in the assay with HCT-116 colon; 70.5% with KM12 colon.

Take `Fc1ccc(-c2nn3c(-c4cc(C(F)(F)F)cc(C(F)(F)F)c4)nnc3s2)cc1`: the growth was 51.8% in the assay with T-47D breast; 76.3% in the assay with MDA-MB-435 melanoma; 65.8% in the assay with SW-620 colon; 68.7% in the assay with MCF7 breast; -17.3% (active) with HCT-116 colon; 77.5% in the assay on KM12 colon.

Turning to `CCOC(=O)CCN(c1c(Cl)ssc1=O)C(C)C`, the growth in the assay with T-47D breast is 112%; with MDA-MB-435 melanoma it was 107%; with SW-620 colon it was 99.3%; with MCF7 breast it was 89.7%; in the assay with HCT-116 colon, 93.4%; in the assay with HCC-2998 colon, 115%. In the assay with KM12 colon, the growth was 113%.

Consider `Clc1ccc2[nH]cc(-c3cncn3CCc3ccccc3)c2c1`, for which the growth in the assay on T-47D breast is 13.2%; with MDA-MB-435 melanoma, 50.9%; with SW-620 colon, 72.8%; in the assay with MCF7 breast, 53.2%; in the assay with HCT-116 colon, 44.1%; with HCC-2998 colon, 89.2%. Further, the growth with KM12 colon is 72.9%.

With `Cc1cc(C)cc(S(=O)(=O)n2ccc(-c3ccc4c(c3)CCC(C)(C)O4)n2)c1`, the growth in the assay on T-47D breast was 58.2%; with MDA-MB-435 melanoma it was 93.8%; with SW-620 colon it was 88.3%; in the assay with MCF7 breast, 81.5%; in the assay with HCT-116 colon, 77.8%; with HCC-2998 colon, 88.2%. Moreover, in the assay on KM12 colon, the growth is 82.7%.

As for `[N-]=[N+]=NCc1ncc(-c2ccc(C(F)(F)F)cc2)c(NC2CCCCCC2)n1`, the growth with T-47D breast was 63.1% [50 µM]; in the assay on MDA-MB-435 melanoma, 61.6% [50 µM]; in the assay on SW-620 colon, 75.4% [50 µM]; in the assay with MCF7 breast, 66.2% [50 µM]; with HCT-116 colon it was 40.5% [50 µM]; in the assay with HCC-2998 colon it was 85.8% [50 µM]. Moreover, in the assay on KM12 colon, the growth is 46.8% [50 µM].

As for `COc1ccc(-c2nnc3c4[nH]cnc4ncn23)c(OC)c1`, the growth was 28.5% with T-47D breast; 13.2% in the assay with MDA-MB-435 melanoma; 23.2% with SW-620 colon; 7.19% (active) with MCF7 breast; 14.8% in the assay on HCT-116 colon; 26.3% with HCC-2998 colon. For the same compound, in the assay on KM12 colon, the growth is 22.5%.

As for `COc1ccc(CC(=O)Nc2nn3c(-c4cc(C(F)(F)F)cc(C(F)(F)F)c4)nnc3s2)cc1`, the growth is 42.7% in the assay with T-47D breast; 57.1% in the assay on MDA-MB-435 melanoma; 84.2% in the assay on SW-620 colon; 66.9% in the assay on MCF7 breast; 61.9% in the assay with HCT-116 colon; 65.7% with KM12 colon.

With `CCCCc1n(Cc2ccc3ccccc3c2)cc[n+]1Cc1ccc2ccccc2c1`, the growth in the assay with T-47D breast was -1.14% (active); with MDA-MB-435 melanoma, -77.5% (active); in the assay on SW-620 colon it was 1.48% (active); with MCF7 breast it was -42.3% (active); with HCT-116 colon it was -97.2% (active); in the assay on HCC-2998 colon, -5.21% (active). Moreover, the growth with KM12 colon is -82.5% (active).
